# Measured values published in the supplement of paper PMC12494721.
# Structures can show the parent of a compound that is named as a salt.
# Columns and labels:
# Conditions in all cases: incubation time: 27 h, anaerobic, 37 °C;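 for the amine columns active = adjusted P below 0.05 in both replicates with a change the same way and a mean fold change under 0.8 or over 1.25; inactive = the rest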
# [1] = system: Clostridium sporogenes DSM 1664; experiment: growth (OD595) fold change vs plate DMSO controls (fold change (ratio)); higher = more growth
# Procedure, shortened: (§1)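 After 27 h at 37 °C under anaerobic conditions, 96-well cultures in mGAM were shaken and read at 595 nm. The readings were blank-subtracted, corrected for compound background using 20 µM compound solutions in water, and converted to OD with a calibration factor of 5. Growth is defined as the fold change over the median of DMSO controls on each plate. Fold changes above 1.5 were set to NA, and each value is the mean of 2 biological replicates.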
# [2] = system: Escherichia coli IAI1; experiment: as above
# Procedure, shortened: as §1
# [3] = system: Klebsiella aerogenes DSM 30053; experiment: as above
# Procedure, shortened: as §1
# [4] = system: Ruminococcus gnavus DSM 108212; experiment: as above
# Procedure, shortened: as §1
# [5] = system: Klebsiella aerogenes DSM 30053; experiment: fold change of Histamine concentration vs plate DMSO controls (fold change (ratio)); higher = more amine produced, active = hit call of the paper (significant change in both replicates, either direction)
# Procedure, shortened: (§2)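 Amines were quantified by LC–triple-quadrupole MS in dynamic MRM mode against external calibration curves, with drift correction within each batch. The samples were whole anaerobic mGAM cultures of four gut bacterial strains, grown for 27 h at 37 °C in 80 µL wells and extracted with cold acetonitrile/methanol with 0.1% formic acid, then centrifuged. Values are reported as fold change over DMSO controls on the same plate. The mean of 2 biological replicates is given.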
# [6] = system: Clostridium sporogenes DSM 1664; experiment: fold change of Tryptamine concentration vs plate DMSO controls (fold change (ratio)); higher = more amine produced, active = hit call of the paper (significant change in both replicates, either direction)
# Procedure, shortened: as §2
# [7] = system: Ruminococcus gnavus DSM 108212; experiment: as above
# Procedure, shortened: as §2
# [8] = system: Escherichia coli IAI1; experiment: fold change of Putrescine concentration vs plate DMSO controls (fold change (ratio)); higher = more amine produced, active = hit call of the paper (significant change in both replicates, either direction)
# Procedure, shortened: as §2
# [9] = system: Klebsiella aerogenes DSM 30053; experiment: as above
# Procedure, shortened: as §2
# [10] = system: Escherichia coli IAI1; experiment: fold change of Cadaverine concentration vs plate DMSO controls (fold change (ratio)); higher = more amine produced, active = hit call of the paper (significant change in both replicates, either direction)
# Procedure, shortened: as §2
# [11] = system: Klebsiella aerogenes DSM 30053; experiment: as above
# Procedure, shortened: as §2
# [12] = system: Ruminococcus gnavus DSM 108212; experiment: fold change of 2-Phenylethylamine concentration vs plate DMSO controls (fold change (ratio)); higher = more amine produced, active = hit call of the paper (significant change in both replicates, either direction)
# Procedure, shortened: as §2
Structure (SMILES),growth [1],growth [2],growth [3],growth [4],fold change of Histamine concentration [5],fold change of Tryptamine concentration [6],fold change of Tryptamine concentration [7],fold change of Putrescine concentration [8],fold change of Putrescine concentration [9],fold change of Cadaverine concentration [10],fold change of Cadaverine concentration [11],fold change of 2-Phenylethylamine concentration [12]
N=C(N)NS(=O)(=O)c1ccc(N)cc1 [Sulfaguanidine] (20 µM),0.947,1.07,0.963,0.676,1.04 (inactive),1.27 (inactive),1.09 (inactive),1.2 (inactive),0.853 (inactive),1.04 (inactive),1.05 (inactive),1.09 (inactive)
CC1(C)S[C@@H]2[C@H](NC(=O)Cc3ccccc3)C(=O)N2[C@H]1C(=O)O [Benzylpenicillin sodium] (20 µM),0,1.19,1.1,0,1.06 (inactive),0.05 (active),0.0412 (active),1.09 (inactive),1.04 (inactive),1.56 (active),1.03 (inactive),0.0471 (active)
CCCCC(CC)CN1C(=O)[C@@H]2[C@H](C1=O)[C@@H]1C=C[C@H]2C1 (mixture of isomers) (20 µM),1.03,1.02,1.06,1.02,0.925 (inactive),0.978 (inactive),1.05 (inactive),0.993 (inactive),0.987 (inactive),1.02 (inactive),1 (inactive),1.06 (inactive)
O=c1[nH]c(=O)n([C@H]2C[C@H](O)[C@@H](CO)O2)cc1/C=C/Br [Brivudine] (20 µM),1.08,1.06,1.02,1.06,0.978 (inactive),1.03 (inactive),1.04 (inactive),0.968 (inactive),1 (inactive),0.982 (inactive),1 (inactive),1.08 (inactive)
CCOC(=O)C1=C(C)NC(C)=C(C(=O)OCC)C1c1ccccc1/C=C/C(=O)OC(C)(C)C [Lacidipine] (20 µM),1.03,0.928,0.929,1.12,1.13 (inactive),0.849 (inactive),0.944 (inactive),0.962 (inactive),1.03 (inactive),1.01 (inactive),0.979 (inactive),0.955 (inactive)
Clc1ccc(Cn2c(CN3CCCC3)nc3ccccc32)cc1 [Clemizole hydrochloride] (20 µM),1.15,1.01,1.05,0.643,0.939 (inactive),1.11 (inactive),0.858 (inactive),0.882 (inactive),0.958 (inactive),1.41 (active),1.01 (inactive),0.968 (inactive)
CC(N)CCCC(C)(C)O (centres undefined) [Heptaminol hydrochloride] (20 µM),1.01,1.1,0.998,1.12,0.999 (inactive),0.988 (inactive),1.01 (inactive),1.05 (inactive),1 (inactive),1.04 (inactive),0.994 (inactive),1.05 (inactive)
CN(C)CC/C=C1/c2ccccc2COc2ccc(CC(=O)O)cc21 [Olopatadine hydrochloride] (20 µM),1.01,0.978,1.01,0.955,1 (inactive),0.968 (inactive),1.03 (inactive),1.01 (inactive),1 (inactive),0.995 (inactive),1 (inactive),1.04 (inactive)
O=C(Nc1ccccc1)OCC(CN1CCCCC1)OC(=O)Nc1ccccc1 (centres undefined) [Diperodon hydrochloride] (20 µM),1.11,0.998,0.962,0.942,1.05 (inactive),0.94 (inactive),0.952 (inactive),0.975 (inactive),1.03 (inactive),1.03 (inactive),0.976 (inactive),0.923 (inactive)
COc1ccccc1OCC(O)CN1CCN(CC(=O)Nc2c(C)cccc2C)CC1 (centres undefined) [Ranolazine] (20 µM),1.13,1.01,1.13,0.994,0.957 (inactive),1.03 (inactive),1.03 (inactive),0.997 (inactive),1.01 (inactive),1.01 (inactive),1.01 (inactive),1.06 (inactive)
NC(=O)[C@@H]1CCCN1C(=O)[C@H](Cc1c[nH]cn1)NC(=O)[C@@H]1CCC(=O)N1 [Thyrotropin-Releasing Hormone] (20 µM),0.956,0.979,1.02,0.996,0.966 (inactive),0.998 (inactive),1 (inactive),1.02 (inactive),1 (inactive),0.999 (inactive),1 (inactive),0.998 (inactive)
CN[C@@H]1[C@H](O)[C@H](NC)[C@H]2O[C@@]3(O)C(=O)C[C@@H](C)O[C@H]3O[C@@H]2[C@H]1O [Spectinomycin dihydrochloride] (20 µM),1.04,0.864,0.93,0.692,0.762 (inactive),0.992 (inactive),0.991 (inactive),0.796 (inactive),1.08 (inactive),0.95 (inactive),1.02 (inactive),0.991 (inactive)
